PfHsp40 rescue = rescue of yeast from PfHsp40 toxicity, primary screen, S. cerevisiae, ATP luminescence; growth rescue, % at 12.5 µM; AID 504582, 2011; S. cerevisiae expressing PfHsp40, growth rescue; 340,000 compounds, 0.68% hits; in the data active = growth rescue above about 28%, passing the limit was not always enough;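 also: yeast W303a lacking pdr1 and pdr3 grown in galactose medium; growth measured after three days at 30 °C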
RN4220 kill = growth inhibition of S. aureus RN4220, primary screen, OD600; 16 h; AID 1259311, 2017; 330,000 compounds, 0.33% hits; inhibition, % (test concentration not listed); in the data active = inhibition above about 85%;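 also: plate controls were untreated cells for no effect and reference antibiotic for full effect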
PrPC TRFRET = inhibitors of human cell surface prion protein PrPC, primary screen, cell-based, TR-FRET | Major prion protein (Homo sapiens), P04156 | 370,000 compounds, 0.43% hits | inhibition, % at 13.8 µM | TR-FRET read-out | AID 720596, 2013; in the data active = inhibition above about 24%; also: 0% = median of the test wells and 100% = reference compound wells
VHR inh abs = VHR1 phosphatase inhibitors, primary screen, biochemical, absorbance, uHTS | 290,000 compounds, 0.52% hits | recombinant VHR phosphatase, pNPP absorbance | inhibition, % at 13.3 µM | AID 1654, 2009; in the data active = inhibition above about 50%
ugtP null kill = growth inhibition of ugtP-null S. aureus, primary screen, RN4220 ugtP deletion, OD600; 16 h; growth inhibition, % (test concentration not listed); 330,000 compounds, 0.54% hits; AID 1259309, 2017; in the data active = growth inhibition above about 68%;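 also: plate controls were untreated wells for no effect and antibiotic for full effect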
PrPC TRFRET cf = confirmation of inhibitors of cell surface human prion protein, confirmation, cell-based, TR-FRET. inhibition, % at 13.8 µM. cell surface PrPC level. shares compounds with PrPC TRFRET. 1,500 compounds, 65% hits. AID 743200, 2013; in the data active = inhibition above about 25%
LD9 cytotox = cytotoxicity in LD9 cells, cytotoxicity control for cell surface PrPc inhibitor project, cell-based, luminescence, high throughput | 1,500 compounds, 29% hits | luminescence viability | shares compounds with PrPC TRFRET | inhibition, % at 13.8 µM; in the data active = inhibition above about 9.5%
The depositor's hits bear a star. Rows were chosen to be rich in hits. Some 1.8% of all compounds tested hit in one or more screens of this group.

What do the screens show for `CN1CCc2c(sc(NC(=O)c3ccc([N+](=O)[O-])o3)c2C(N)=O)C1`?
PfHsp40 rescue: 0; PrPC TRFRET: 44*; VHR inh abs: -4; PrPC TRFRET cf: 42*; LD9 cytotox: 61*

Results for CC(=O)N1c2ccc(S(=O)(=O)N3CCCC(C(=O)NCc4ccccc4Cl)C3)cc2CC1C (stereo not given) ?
PfHsp40 rescue: 0; RN4220 kill: 2; PrPC TRFRET: 4; VHR inh abs: 9; ugtP null kill: 5

Results for O=S(=O)(C/C(=C/CO)S(=O)(=O)c1ccccc1)c1ccccc1 ?
PfHsp40 rescue: -1; RN4220 kill: 7; PrPC TRFRET: 86*; VHR inh abs: 14; ugtP null kill: 4; PrPC TRFRET cf: 92*; LD9 cytotox: 3

What do the screens show for `NC(Cc1ccc(F)cc1)c1csc(Nc2ncccn2)n1` (stereo not given)?
PrPC TRFRET: 59*; PrPC TRFRET cf: 55*; LD9 cytotox: 23*

How did Cc1ccc(C(=O)CC(=O)c2ccccc2)cc1 do in these assays?
PfHsp40 rescue: -3; RN4220 kill: 2; PrPC TRFRET: -1; VHR inh abs: 4; ugtP null kill: 10

What do the screens show for `COc1cccc(-c2cc3c(=O)n(-c4ccccc4)c(=S)[nH]c3s2)c1`?
PfHsp40 rescue: 5; RN4220 kill: -1; PrPC TRFRET: 31*; VHR inh abs: -6; ugtP null kill: -10; PrPC TRFRET cf: 67*; LD9 cytotox: -1

What do the screens show for `O=S1(=O)CCC(NS(=O)(=O)/C=C/c2ccccc2)C1` (stereo not given)?
PfHsp40 rescue: -1; RN4220 kill: -1; PrPC TRFRET: 3; VHR inh abs: 5; ugtP null kill: -1

How did CC1CN=C(Nc2ccccc2)N1CCc1ccccc1 (stereo not given) do in these assays?
RN4220 kill: 3; ugtP null kill: 1

How did N#CC(=Cc1ccc(O)cc1)C(N)=C(C#N)C#N do in these assays?
PfHsp40 rescue: 1; RN4220 kill: 5; PrPC TRFRET: 64*; ugtP null kill: -5; PrPC TRFRET cf: 7; LD9 cytotox: -4

What do the screens show for `CC(C)COc1ccc(C(=O)Nc2ccc([N+](=O)[O-])cc2)cc1`?
PfHsp40 rescue: -1; RN4220 kill: -2; VHR inh abs: -3; ugtP null kill: 3

Results for O=C(C1=C(O)C(=O)N(CCN2CCOCC2)C1c1cccc(F)c1)c1cc2ccccc2o1 (stereo not given) ?
PfHsp40 rescue: 1; RN4220 kill: 4; PrPC TRFRET: 42*; VHR inh abs: -9; ugtP null kill: -4; PrPC TRFRET cf: 70*; LD9 cytotox: -4

How did Cc1nnc2c(SC(C)C)nc3ccccc3n12 do in these assays?
PfHsp40 rescue: 1; RN4220 kill: 4; PrPC TRFRET: 33*; VHR inh abs: 8; ugtP null kill: 4; PrPC TRFRET cf: 47*; LD9 cytotox: -8

What do the screens show for `COc1ccc(/C(O)=C2/C(=O)C(=O)N(c3ccccn3)C2c2ccc(F)cc2)cc1` (stereo not given)?
PfHsp40 rescue: 0; RN4220 kill: -1; PrPC TRFRET: 6; VHR inh abs: -2; ugtP null kill: 1

Results for OC[C@H]1O[C@@H](c2nc3ccc(-c4nc(-c5ccc(Br)cc5)no4)cc3[nH]2)C[C@@H]1O ?
PrPC TRFRET: 29*; PrPC TRFRET cf: 21; LD9 cytotox: 4

Results for O=C(CSc1ncnc2ccccc12)Nc1cccc(S(=O)(=O)N2CCCC2)c1 ?
PfHsp40 rescue: 0; RN4220 kill: 4; PrPC TRFRET: 70*; VHR inh abs: 22; ugtP null kill: -13; PrPC TRFRET cf: 73*; LD9 cytotox: -7

Results for Cc1ccc(-n2nc3ccc(NC(=S)NC(=O)/C=C/c4ccco4)cc3n2)cc1 ?
PfHsp40 rescue: 1; PrPC TRFRET: 65*; VHR inh abs: -10; PrPC TRFRET cf: 42*; LD9 cytotox: -5

How did Cc1ccc(CSc2nnc(SCC(=O)NN=Cc3ccccc3OCC(=O)O)s2)cc1 do in these assays?
RN4220 kill: 4; ugtP null kill: 3

What do the screens show for `C#CCOCCOCCOCCNc1nc(N2CCN(C(=O)CCCCCCCCCCNC(=O)C(CO)n3cc(CCCSC)nn3)CC2)nc(N2CCN(C(=O)CCCCCCCCCCNC(=O)C(CCCCN)n3cc(CCO)nn3)CC2)n1` (stereo not given)?
RN4220 kill: 3; ugtP null kill: 4

How did O=C(c1ccc([N+](=O)[O-])s1)N1CCCc2ccccc21 do in these assays?
PfHsp40 rescue: 1; RN4220 kill: 14; PrPC TRFRET: -32; VHR inh abs: -4; ugtP null kill: 19

How did Cc1cccc(Nc2nc(NCc3ccco3)c3ccccc3n2)c1 do in these assays?
PfHsp40 rescue: -1; RN4220 kill: -12; PrPC TRFRET: 30*; VHR inh abs: -6; ugtP null kill: -57; PrPC TRFRET cf: 31*; LD9 cytotox: 29*

Results for Cc1c(C=NNC(=O)c2cc(=O)[nH]c(=O)[nH]2)c2ccccn2c1C(=O)c1ccccc1 ?
RN4220 kill: 3; ugtP null kill: 11

What do the screens show for `COc1ccc(CCNC(=O)C(=Cc2cccnc2)NC(=O)c2ccccc2)cc1OC`?
RN4220 kill: 5; ugtP null kill: 1

Results for COc1ccc(CC(N)c2csc(Nc3ncccn3)n2)cc1 (stereo not given) ?
PrPC TRFRET: 38*; PrPC TRFRET cf: 38*; LD9 cytotox: 3

What do the screens show for `COc1ccc(OC)c(C2C(C(N)=O)=C(C)Nc3nc(-c4cccc(Cl)c4)nn32)c1` (stereo not given)?
PfHsp40 rescue: -1; RN4220 kill: 5; PrPC TRFRET: 42*; VHR inh abs: 3; ugtP null kill: 13; PrPC TRFRET cf: 34*; LD9 cytotox: 0

How did COc1cnc(-c2ccccn2)nc1N(C)C do in these assays?
PfHsp40 rescue: 0; RN4220 kill: 7; PrPC TRFRET: 26*; VHR inh abs: 2; ugtP null kill: -1; PrPC TRFRET cf: 27*; LD9 cytotox: 1

Results for O=C1C(=O)c2ccccc2-c2ccccc21 ?
PfHsp40 rescue: -3; PrPC TRFRET: 27*; VHR inh abs: 27; PrPC TRFRET cf: 65*; LD9 cytotox: 99*

Results for C[C@@H]1CC[C@H](O)C=CC(=O)O[C@H](C)CC[C@H](O)C=CC(=O)O1 ?
RN4220 kill: 3; ugtP null kill: 12

Results for Cc1cc(C)c(-c2csc(NC(=O)/C=C/c3cccs3)n2)c(C)c1 ?
PfHsp40 rescue: 0; RN4220 kill: -13; PrPC TRFRET: 45*; VHR inh abs: 53*; ugtP null kill: -11; PrPC TRFRET cf: 41*; LD9 cytotox: -9

How did Cc1nc(N2CCN(Cc3ccc4c(c3)OCO4)CC2)c2oc3ccccc3c2n1 do in these assays?
PfHsp40 rescue: 0; RN4220 kill: 10; PrPC TRFRET: 48*; ugtP null kill: 19; PrPC TRFRET cf: 11; LD9 cytotox: 15*

Results for CC(=O)O[C@]1(C(C)=O)CCC2C3C=C(C)C4=CC(=O)CCC4C3CC[C@@]21C (stereo not given in full) ?
RN4220 kill: 5; ugtP null kill: 6
